# Test results published in the antibiotic and cytotoxicity screens of Wong et al. (2023).
# The campaign covered roughly 39,000 compounds. About 500 (1.3%) were called active. The sample as a whole holds a higher share of actives than the screen did.
# System: S. aureus RN4220
# Assay: growth inhibition call (relative growth <= 0.2)
# Settings: 50 µM
row,Structure (SMILES),growth inhibition call
1,O=C(O)c1ccc(S(=O)(=O)N(Cl)Cl)cc1,inactive
2,CCCCCC=CCCC(=O)NC1C(Oc2c3cc4cc2Oc2ccc(cc2Cl)C(OC2OC(CO)C(O)C(O)C2NC(C)=O)C2NC(=O)C(NC(=O)C4NC(=O)C4NC(=O)C(Cc5ccc(c(Cl)c5)O3)NC(=O)C(N)c3ccc(O)c(c3)Oc3cc(O)cc4c3)c3ccc(O)c(c3)-c3c(OC4OC(CO)C(O)C(O)C4O)cc(O)cc3C(C(=O)O)NC2=O)OC(CO)C(O)C1O (stereo not given) [TEICOPLANIN [A(2-1) shown]],active
3,CCCN(C)C[C@H]1OCCCC[C@@H](C)Oc2ccc(NC(=O)Nc3ccc(F)cc3)cc2C(=O)N([C@H](C)CO)C[C@@H]1C,inactive
4,C[C@@H]1CCCCO[C@@H](CN(C)C(=O)Nc2ccc3c(c2)OCO3)[C@H](C)CN([C@@H](C)CO)C(=O)c2cc(NC(=O)Nc3ccccc3)ccc2O1,inactive
5,C[C@H](CO)N1C[C@H](C)[C@H](CN(C)C(=O)Nc2ccccc2)OCCCC[C@H](C)Oc2ccc(NS(=O)(=O)c3ccc(F)cc3)cc2C1=O,inactive
6,CC(=O)N[C@@H](CCCNC(=N)N)C(=O)N[C@H]1CSSC[C@@H](C(N)=O)NC(=O)[C@H](Cc2c[nH]c3ccccc23)NC(=O)[C@H](CCCNC(=N)N)NC(=O)[C@@H](Cc2ccccc2)NC(=O)[C@H](Cc2cnc[nH]2)NC(=O)[C@@H](C)NC1=O,inactive
7,CCOC(=O)CNC(=O)c1cc(C)on1,inactive
8,CN1CCN(C(=O)C[C@H]2C[C@H]3c4cc(NC(=O)c5ccc6c(c5)OCO6)ccc4O[C@H]3[C@H](CO)O2)CC1,inactive
9,C[C@@H]1CN([C@H](C)CO)C(=O)c2cc(NC(=O)Nc3ccc4c(c3)OCO4)ccc2O[C@@H]1CN(C)Cc1ccc(C(F)(F)F)cc1,inactive
10,C[C@@H]1CN([C@@H](C)CO)C(=O)c2cccc(NC(=O)Nc3ccc(C(F)(F)F)cc3)c2O[C@H]1CN(C)C(=O)NC1CCCCC1,inactive
11,COCC#Cc1ccc2c(c1)O[C@@H](CN(C)C(=O)c1ccccc1)[C@@H](C)CN([C@@H](C)CO)S2(=O)=O,inactive
12,C[C@@H]1CCCCO[C@H](CN(C)C(=O)NC2CCCCC2)[C@H](C)CN([C@@H](C)CO)C(=O)c2cc(NS(=O)(=O)c3ccc(F)cc3)ccc2O1,inactive
13,C[C@H]1CN([C@@H](C)CO)C(=O)Cc2cc(NC(=O)CCN3CCOCC3)ccc2O[C@@H]1CN(C)C(=O)Nc1ccccc1,inactive
14,C[C@@H]1CN([C@H](C)CO)C(=O)CCCn2nncc2CO[C@H]1CN(C)C(=O)Nc1ccc(C(F)(F)F)cc1,active
15,Cc1noc(C)c1NC(=O)Nc1ccc2c(c1)C(=O)N([C@@H](C)CO)C[C@@H](C)[C@H](CN(C)Cc1ccc(C(F)(F)F)cc1)OCCCC[C@H](C)O2,inactive
16,C[C@H]1CN([C@@H](C)CO)C(=O)Cc2cc(NS(=O)(=O)c3ccc(F)cc3)ccc2O[C@@H]1CN(C)S(C)(=O)=O,inactive
17,CCc1nc2ccc(C(=O)NC3CCN(Cc4ccccc4)CC3)cn2c1N(C)Cc1cc2ccccc2s1,inactive
18,C=CCOC(=O)O[C@H]1[C@@H](OC)O[C@H](COC(=O)NCCCCCC(=O)NO)[C@@H](OC(=O)[C@H](CC=C)Cc2cccc(Br)c2)[C@@H]1OC(=O)[C@H](CC=C)Cc1ccccc1,inactive
19,N[C@@]1(C(=O)O)CO[C@H]2[C@H](C(=O)O)[C@H]21,inactive
20,CN(C)C1C(O)=C(C(N)=O)C(=O)C2(O)C(O)=C3C(=O)c4c(O)ccc(Cl)c4C(C)(O)C3CC12.Cl (stereo not given),inactive
21,CC[C@@H](C)CCCCC(=O)N[C@@H](CCN)C(=O)N[C@H](C(=O)N[C@@H](CCN)C(=O)N[C@H]1CCNC(=O)[C@H]([C@@H](C)O)NC(=O)[C@H](CCN)NC(=O)[C@H](CCN)NC(=O)[C@H](CC(C)C)NC(=O)[C@@H](Cc2ccccc2)NC(=O)[C@@H](CCN)NC1=O)[C@@H](C)O,inactive
22,CO[C@@H]1[C@@H](O[C@@H]2O[C@H](C)[C@@H](O[C@H]3C[C@@](C)(O)[C@@H](OC(=O)CC(C)C)[C@H](C)O3)[C@H](N(C)C)[C@H]2O)[C@@H](CC=O)C[C@@H](C)[C@@H](O)/C=C/C=C/CC(C)OC(=O)C[C@H]1OC(C)=O (stereo not given in full),inactive
23,CC(C)NC(=O)N(C)C[C@@H]1Oc2ccc(NC(=O)CCCN(C)C)cc2CC(=O)N([C@@H](C)CO)C[C@H]1C,inactive
24,Clc1ccc(COC(Cn2ccnc2)c2ccc(Cl)cc2Cl)cc1.O=[N+]([O-])O (stereo not given),inactive
25,C[C@H](CO)N1C[C@H](C)[C@@H](CN(C)Cc2ccc3c(c2)OCO3)Oc2c(NC(=O)c3ccncc3)cccc2C1=O,inactive
26,CCOc1ccc(CO[C@@H]2O[C@H](CO)[C@@H](O)[C@H](O)[C@H]2NC(C)=O)cc1OC,inactive
27,N[C@@H]1CC[C@@H](c2ccc(Cl)c(Cl)c2)c2ccccc21,active
28,O=C(C[C@H]1CC[C@H]2[C@@H](COC[C@@H](O)CN2C(=O)Nc2cccc(F)c2)O1)NCCCN1CCOCC1,inactive

row,Structure (SMILES),growth inhibition call
1,Cc1ccc(S(=O)(=O)N(C)C[C@H]2OCCCC[C@H](C)Oc3ccc(NS(=O)(=O)c4ccc(Cl)cc4)cc3C(=O)N([C@H](C)CO)C[C@@H]2C)cc1,inactive
2,C[C@@H]1CN([C@H](C)CO)C(=O)c2cccc(NS(=O)(=O)c3ccccc3)c2O[C@H]1CN(C)C(=O)Nc1cccc2ccccc12,inactive
3,O=C(N[C@H](c1ccc(Cl)cc1)c1ccccn1)C1CCN(CCOc2ccc(Cl)cc2Cl)CC1,active
4,CN(C)c1ccc(O)c2c1C[C@H]1C[C@H]3[C@H](N(C)C)C(=O)C(C(N)=O)=C(O)[C@@]3(O)C(=O)[C@H]1C2=O,inactive
5,C[C@@H]1CCCCO[C@H](CN(C)C)[C@H](C)CN([C@@H](C)CO)C(=O)c2cc(NC(=O)CCCN(C)C)ccc2O1,inactive
6,COc1cc(O)cc(OC)c1OC,inactive
7,C[C@@H](C[N+](C)(C)C)OC(N)=O,inactive
8,C[C@H](CO)N1C[C@H](C)[C@@H](CN(C)C(=O)Nc2ccc(C(F)(F)F)cc2)OCCCC[C@H](C)Oc2ccc(NS(=O)(=O)c3cn(C)cn3)cc2C1=O,active
9,Cc1noc(C)c1S(=O)(=O)N(C)C[C@H]1OCCCC[C@@H](C)Oc2ccc(NC(=O)Nc3ccc(F)cc3)cc2C(=O)N([C@@H](C)CO)C[C@@H]1C,inactive
10,CN1CCN(c2cc3c(cc2F)c(=O)c(C(=O)O)cn3-c2ccc(F)cc2)CC1.Cl,active
11,Cn1c(=O)c2cc(S(=O)(=O)NCCC(=O)NC3CCCC3)ccc2n(C)c1=O,inactive
12,CCOC(=O)CSc1nnc2c3sc4nc(N5CCOCC5)c5c(c4c3ncn12)CC(C)(C)OC5,inactive
13,CNC1C(O)C(OC2C(N)CC(N)C(OC3OC(CN)=CCC3N)C2O)OCC1(C)O.O=S(=O)(O)O (stereo not given),active
14,CC(C)[Si](C#CCCc1ccccc1)(O[C@H](c1ccccc1)c1cn(Cc2ccccc2)nn1)C(C)C,inactive
15,O=C(C[C@@H]1CC[C@@H]2[C@H](COC[C@H](O)CN2C(=O)Nc2cccc(F)c2)O1)NCCCN1CCOCC1,inactive
16,O=C(O)CN(CCc1ccccc1)CC(=O)O,inactive
17,CCN1CCN(C(=O)N[C@@H](C(=O)N[C@@H]2C(=O)N3[C@@H]2SC(C)(C)[C@@H]3C(=O)O)c2ccccc2)C(=O)C1=O,active
18,CN[C@@H]1[C@@H](O)[C@@H](O[C@@H]2[C@@H](O)[C@H](O[C@H]3OC(CN)=CC[C@H]3N)[C@@H](N)C[C@H]2N)OC[C@]1(C)O,inactive
19,CN(C)CC(=O)N[C@H]1CC[C@@H](CC(=O)O)O[C@H]1CO,inactive
20,CCNC1CC(N)C(OC2OC(CN)=CCC2N)C(O)C1OC1OCC(C)(O)C(NC)C1O.O=S(=O)(O)O.O=S(=O)(O)O (stereo not given),inactive
21,COc1cccc2c1C(=O)c1c(O)c3c(c(O)c1C2=O)CC(O)(C(=O)CO)CC3OC1CC(N)C(O)C(C)O1.Cl (stereo not given),inactive
22,NCC[C@H](O)C(=O)N[C@@H]1C[C@H](N)[C@@H](O[C@H]2O[C@H](CN)[C@@H](O)[C@H](O)[C@H]2O)[C@H](O)[C@H]1O[C@H]1O[C@H](CO)[C@@H](O)[C@H](N)[C@H]1O,active
23,COc1ccc(S(=O)(=O)N(C)C[C@@H]2OCc3cn(nn3)CCCC(=O)N([C@H](C)CO)C[C@H]2C)cc1,inactive
24,C[C@H]1CN([C@@H](C)CO)C(=O)c2cc(Br)cnc2O[C@H]1CN(C)S(=O)(=O)c1ccccc1F,inactive
25,NC[C@H]1O[C@H](O[C@H]2[C@@H](O[C@@H]3O[C@H](CO)[C@@H](O)[C@H]3O)[C@@H](O)[C@H](N)C[C@@H]2N)[C@H](N)[C@@H](O)[C@@H]1O,inactive
26,CC(C)[C@@H](N)c1nc2ccccc2[nH]1,inactive
27,CCC1OC(=O)C(C)C(=O)C(C)C(OC2OC(C)CC(N(C)C)C2O)C(C)(OC)CC(C)C(=O)C(C)C2N(CCCCn3cnc(-c4cccnc4)c3)C(=O)OC12C (stereo not given),active
